Several values for one entry are separate records, joined by “and”; a condition that tells them apart may be missing. Equal entries are not always repeated. Where a structure was tested more than once in an assay, its records may differ in their call. Activity calls are given as the source filed them. The calls were made as follows: active = hit-call score of the fitted dose curve at least 0.9, where 1 is the maximum; inactive = score below 0.9.

The experiment in a line: BSK_hDFCGF_Proliferation: Cell Proliferation Assessment in the BioMAP Diversity Plus: hDFCGF Assay (AID 2283059).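 Also: curves fitted for both rise and fall of signal versus DMSO baseline.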 As to conditions: primary human foreskin fibroblasts. The protocol: BSK_hDFCGF is a cell-based, multiplexed-readout assay that uses foreskin fibroblast, a human skin primary cell, with measurements taken at 24 hours after chemical dosing in a 96-well plate.BSK_hDFCGF_Proliferation is an assay component measured in the BSK_hDFCGF assay. It measures […] related to cell proliferation using Sulforhodamine staining technology.Data from the assay component BSK_hDFCGF_Proliferation was analyzed into 1 assay endpoint. This assay endpoint, BSK_hDFCGF_Proliferation, was analyzed with bidirectional fitting relative to DMSO as the negative control and baseline of activity. Using a type of viability reporter, measures of total protein for gain or loss-of-signal activity can be used to understand the viability at the cellular-level. Furthermore, this assay endpoint can be referred to as a secondary readout, because this assay has produced multiple assay endpoints where this one serves a viability function. To generalize the intended target to other relatable targets, this assay endpoint is annotated to the cell cycle intended target family, where the subfamily is proliferation.
The levels of cell surface (or secreted, indicated by the prefix "s") biomarker endpoints were measured by ELISA. Overt cytotoxicity to cells in confluent adherent cultures (all systems other than the BT system) was assessed by measuring total protein levels using sulforhodamine B (SRB) staining in parallel cultures at the time of biomarker measurements, indicated as SRB endpoints. For proliferation assays for adherent cell types, individual cell types are cultured at sub-confluence and relative cell numbers quantified by SRB staining at time points optimized for each system (48 h: 3C and CASM3C systems; 72 h: BT and HDF3CGF systems; 96 h: SAg system). SRB was performed by staining cells with 0.1% SRB after fixation with 10% TCA and reading wells at 560 nm.Viability and proliferation of PBMC (T cells) was quantified by Alamar Blue reduction for the SAg and BT systems. For PBMC viability (referred to as PBMC Cytotoxicity within the assay endpoint names), cells were plated (75,000/well in a 96-well plate) and then chemical samples added for 1 h before addition of activators, SEB and TSST-1 (20 ng/mL final concentration each). Cells were incubated for 90 h. Then, Alamar Blue (20 uL/well) (Invitrogen, Cat DAL1100) was added for 6 h, and the plates were read with a fluorescence microplate reader at 546/580 nm (excitation/emission). For PBMC proliferation, cells were plated and activated as above but incubated for only 16 h prior to addition of Alamar Blue. Plates were read after 6 h.
Regarding `CC1=NN(c2ccccc2)C(=O)C1`, the result was inactive. On to `CCCCCCCCCCCCOS(=O)(=O)O`, for which the half-maximal activity concentration (AC50) is 16 µM (active). As to `CCCCC(CC)C(=O)O` (stereo not given), the outcome was inactive. On to `Oc1ccc(Cc2ccccc2O)cc1`, for which the AC50 is 33.6 µM (active) and the result was inactive. For the compound `CCCCCCCCCCCCCCCCCC[N+](C)(C)Cc1ccccc1`, the AC50 is 0.0156 µM (active). Consider `CCCCCCCCCCCCCCC`, for which the result was inactive. In the case of `O=C(NO)c1ccccc1`, the AC50 was 3.81 µM (active).

Regarding `O=C1c2ccc(O)c(O)c2C(=O)c2c(O)ccc(O)c21`, the result was inactive. In the case of `Cc1ccc(N=Nc2c(O)ccc3ccccc23)c(C)c1`, the result was inactive. On the same count and under the same terms, then `CCCCC(CC)C(=O)OCCOCCOCCOCCOC(=O)C(CC)CCCC` (stereo not given), with “inactive”. Same read-out and setting: under `CN(Cc1cnc2nc(N)nc(N)c2n1)c1ccc(C(=O)N[C@@H](CCC(=O)O)C(=O)O)cc1` stands “inactive”. In the case of `O=C(CC(=O)C(F)(F)C(F)(F)C(F)(F)F)c1cccs1`, the half-maximal activity concentration (AC50) was 4.23 µM (active) and 4.92 µM (active). For `CN(CCO)S(=O)(=O)C(F)(F)C(F)(F)C(F)(F)C(F)(F)C(F)(F)C(F)(F)C(F)(F)C(F)(F)F`, the result was inactive. On the same count and under the same terms, then `Clc1ccc(Nc2nnc(Cc3ccncc3)c3ccccc23)cc1`, with “inactive”; and `CC[N+](CC)(CC)Cc1ccccc1`, with “inactive”; and `O=C(NCc1ncc(C(F)(F)F)cc1Cl)c1c(Cl)cccc1Cl`, with “inactive”. With `Oc1c(Cl)cc(Cl)cc1Sc1cc(Cl)cc(Cl)c1O`, the AC50 was 1.08 µM (active) and 148 nM (active). Turning to `CN(C)CCOC(c1ccccc1)c1ccccc1`, the outcome was inactive. Same read-out and setting: under `COc1cccc(O)c1` stands “inactive”. As for `C=CC(C)(CCC=C(C)C)OC(C)=O` (stereo not given), the concentration at half-maximal activity (AC50) was 24.7 µM (active). Turning to `COc1cc(OC)nc(NC(=O)NS(=O)(=O)Nc2ccccc2C(=O)N(C)C)n1`, the result was inactive. Same read-out and setting: under `OCC(F)(F)C(F)(F)C(F)(F)C(F)(F)C(F)(F)C(F)(F)C(F)(F)C(F)(F)C(F)(F)C(F)(F)C(F)(F)F` stands “inactive”. For the compound `CCCCc1oc2ccccc2c1C(=O)c1cc(I)c(OCCN(CC)CC)c(I)c1`, the AC50 is 3.97 µM (active). With `CCCCCc1ccc(O)cc1`, the AC50 was 8.97 µM (active). Consider `CCOC(=O)CN[C@@H](C(=O)N1CC[C@H]1C(=O)NCc1ccc(/C(N)=N/O)cc1)C1CCCCC1`, for which the result was inactive. As for `O=C(O)C(F)(F)OC(F)(F)C(F)(F)OC(F)(F)C(F)(F)OC(F)(F)C(F)(F)C(F)(F)C(F)(F)F`, the half-maximal activity concentration (AC50) was 7.93 µM (active) and 8.07 µM (active).

For `O=S(=O)(O)C(F)(F)C(F)(F)C(F)(F)C(F)(F)C(F)(F)C(F)(F)C(F)(F)C(F)(F)C(F)(F)C(F)(F)F`, the concentration at half-maximal activity (AC50) was 1.46 µM (active) and 1.89 µM (active). Still for that read-out and setting: under `O=P(O)(O)CCC(F)(F)C(F)(F)C(F)(F)C(F)(F)C(F)(F)C(F)(F)F` stands 15.8 µM (active) and 19.1 µM (active). With `OCC(CO)(CBr)CBr`, the outcome was inactive.

For the compound `COCN(COC)c1nc(N(COC)COC)nc(N(COC)COC)n1`, the outcome was inactive. Consider `C=CC(=O)OCCC(F)(F)C(F)(F)C(F)(F)C(F)(F)C(F)(F)C(F)(F)C(F)(F)C(F)(F)F`, for which the result was inactive and the half-maximal activity concentration (AC50) is 30 µM (active). With `CC(C)(C)c1ccc(O)c(O)c1`, the AC50 was 7.12 µM (active).

As for `OCCN1CN(CCO)CN(CCO)C1`, the AC50 is 25.8 µM (active). Regarding `O=C(CCCN1CCC(O)(c2ccc(Cl)cc2)CC1)c1ccc(F)cc1`, the AC50 is 4.55 µM (active). As to `C[C@]12CC[C@@H]3c4ccc(O)cc4CC[C@H]3[C@@H]1C[C@@H](O)[C@@H]2O`, the outcome was inactive. On the same count and under the same terms, then `CCCCC=O`, with “inactive”. On to `CCCCCCCCCCCC`, for which the half-maximal activity concentration (AC50) was 11.6 µM (active) and 11.5 µM (active). For `COC1=CC(=O)C[C@@H](C)[C@]12Oc1c(Cl)c(OC)cc(OC)c1C2=O`, the result was inactive.
